# Laboratory results as given in PubChem BioAssay (NCI).
# “And” between values parts separate entries of the source, which are not always exact repeats. Equal entries are not always repeated. Compounds without any hit were thinned out: in the full panel of roughly 83,000, 20% have a hit.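 Note: values are percent growth. 100 is the growth of untreated cells, values between 100 and 0 indicate rising inhibition; between -100 and 0 indicates cell death.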 The source made the active and inactive calls. How the source made its calls: active means growth percent below 10; inactive means the rest.
# Key:
# Test in all cases: NCI-60 one-dose screen, 48 h (100 = growth as untreated, 0 = no growth, -100 = all killed)
# Details in all cases: 10 µM unless noted
# SR leukemia = system: SR leukemia
# RPMI-8226 leukemia = system: RPMI-8226 leukemia
# OVCAR-8 ovarian = system: OVCAR-8 ovarian
# OVCAR-5 ovarian = system: OVCAR-5 ovarian
# OVCAR-4 ovarian = system: OVCAR-4 ovarian
# SK-OV-3 ovarian = system: SK-OV-3 ovarian
# IGROV1 ovarian = system: IGROV1 ovarian
# OVCAR-3 ovarian = system: OVCAR-3 ovarian
# HS 578T breast = system: HS 578T breast
# NCI/ADR-RES ovarian = system: NCI/ADR-RES ovarian
SMILES,growth (SR leukemia),growth (RPMI-8226 leukemia),growth (OVCAR-8 ovarian),growth (OVCAR-5 ovarian),growth (OVCAR-4 ovarian),growth (SK-OV-3 ovarian),growth (IGROV1 ovarian),growth (OVCAR-3 ovarian),growth (HS 578T breast),growth (NCI/ADR-RES ovarian)
C/C(CC1(O)C(=O)Nc2ccccc21)=N\O (stereo not given),100% (inactive),100% (inactive),101% (inactive),99.2% (inactive),95.1% (inactive),108% (inactive),97.9% (inactive),106% (inactive),97.4% (inactive),95.9% (inactive)
Cc1cc(Br)ccc1-n1cc(C#N)c(N)c1C(=O)c1ccc(Br)cc1,89.4% (inactive),106% (inactive),106% (inactive),114% (inactive),114% (inactive),109% (inactive),110% (inactive),115% (inactive),106% (inactive),103% (inactive)
Cc1ccc2c(n1)C(=O)C(Cl)=C(Nc1cc(C(F)(F)F)cc(C(F)(F)F)c1)C2=O,7.46% (active),6.65% (active),87.8% (inactive),109% (inactive),-84.8% (active),110% (inactive),27.8% (inactive),37.3% (inactive),92.8% (inactive),99.7% (inactive)
CN1CCN(c2ccc(Nc3nc(NCCCNS(=O)(=O)c4ccc(F)cc4)c4sccc4n3)cc2)CC1,7.3% (active),12.5% (inactive),77.3% (inactive),86.7% (inactive),60% (inactive),115% (inactive),81.6% (inactive),97.4% (inactive),55.6% (inactive),87.8% (inactive)
COc1cc(-c2nc(-c3ccccc3)[nH]c2-c2ccnc(NCCCNS(=O)(=O)c3ccc(C(F)(F)F)cc3)n2)ccc1Cl,9.32% (active) and 35.8% (inactive),12.5% (inactive) and 31.6% (inactive),53.2% (inactive) and 40.2% (inactive),103% (inactive) and 84.4% (inactive),41.6% (inactive) and 39.1% (inactive),99.5% (inactive) and 55.1% (inactive),59.6% (inactive) and 51.8% (inactive),33.6% (inactive) and 39.6% (inactive),58.8% (inactive) and 71.9% (inactive),13.8% (inactive) and 32.4% (inactive)
Cc1nc(N)sc1-c1csc(Nc2ccc(C(F)(F)F)cc2)n1,18.9% (inactive),26.6% (inactive),49.4% (inactive),32.2% (inactive),42.7% (inactive),65.5% (inactive),18.9% (inactive),20.8% (inactive),32.4% (inactive),27.3% (inactive)
CCOC(=O)c1c(NC(=O)c2ccc(C(F)(F)F)cc2)sc2c3c(ccc12)OCN(C)C3,-29.8% (active),-36.9% (active),-48% (active),54.2% (inactive),82.4% (inactive),93.5% (inactive),41.9% (inactive),2.17% (active),78.7% (inactive),51.9% (inactive)
O=C(/C=C/Nc1ccc(S(=O)(=O)Nc2ncccn2)cc1)c1ccc(N=Cc2c(O)[nH]c3ccccc23)cc1,82.1% (inactive),86.4% (inactive),101% (inactive),115% (inactive),106% (inactive),109% (inactive),118% (inactive),137% (inactive),105% (inactive),110% (inactive)
CC1=C(C)C(=O)C(Nc2ccc3c(c2)OCO3)=C(Br)C1=O,56.9% (inactive),71% (inactive),98.3% (inactive),116% (inactive),60.3% (inactive),87.6% (inactive),90.9% (inactive),104% (inactive),99.7% (inactive),97.4% (inactive)
O=C(CSc1nc2ccccc2c(=O)n1-c1ccccc1)Nc1ccc(S(=O)(=O)Nc2nccs2)cc1,65% (inactive),36.8% (inactive),89.7% (inactive),56.9% (inactive),77.5% (inactive),103% (inactive),83% (inactive),38.9% (inactive),60.3% (inactive),98.3% (inactive)
CC(=O)Nc1ccccc1-c1nc2ccccc2s1,110% (inactive),113% (inactive),103% (inactive),102% (inactive),97.4% (inactive),108% (inactive),101% (inactive),112% (inactive),106% (inactive),98.5% (inactive)
Clc1ccc(CSc2nnc(-c3ccc(Cl)cc3)n2-c2ccccc2)cc1,91.7% (inactive),94.4% (inactive),46.3% (inactive),104% (inactive),16% (inactive),48.3% (inactive),75.9% (inactive),101% (inactive),43.7% (inactive),54.2% (inactive)
CCOC(=O)c1cnc2c(-c3ccc(Cl)c(Cl)c3)cnn2c1,23.1% (inactive),87.7% (inactive),93.6% (inactive),99.8% (inactive),98.8% (inactive),90.8% (inactive),79.1% (inactive),70.8% (inactive),82.6% (inactive),58.5% (inactive)
C(=N\Nc1nc(N/N=C/c2ccc3c(c2)OCO3)nc(N2CCCCC2)n1)/c1ccc2c(c1)OCO2,0.113% (active),56.2% (inactive),90.1% (inactive),118% (inactive),110% (inactive),140% (inactive),76.9% (inactive),105% (inactive),104% (inactive),85.5% (inactive)
Cc1csc(/N=C(N)/N=C(\N)c2cccnc2)n1,45.7% (inactive),86.1% (inactive),89.7% (inactive),92.5% (inactive),98.9% (inactive),77.8% (inactive),67.9% (inactive),66.7% (inactive),78.8% (inactive),48.4% (inactive)
O=C(CSc1nc2ccccc2c(=O)n1-c1ccccc1)N/N=C/c1ccc(Oc2ccc(Br)cc2)cc1,73.4% (inactive),68.3% (inactive),63.3% (inactive),94% (inactive),81.7% (inactive),84.5% (inactive),65.6% (inactive),117% (inactive),60.8% (inactive),55.2% (inactive)
CC(C)(C)Nc1nc2c(OCCc3ccccc3)cccn2c1-c1ccc([N+](=O)[O-])cc1,52% (inactive),43.1% (inactive),64% (inactive),67.3% (inactive),42.3% (inactive),76.5% (inactive),56.9% (inactive),50.6% (inactive),78.3% (inactive),51.6% (inactive)
Cn1ncc2c(C(=O)c3ccc(F)cc3)nc(C(C)(C)C)nc21,102% (inactive),100% (inactive),105% (inactive),98.2% (inactive),107% (inactive),112% (inactive),103% (inactive),98.6% (inactive),96.5% (inactive),107% (inactive)
COc1cc(-c2nc(-c3ccccc3)[nH]c2-c2ccnc(NCCCNS(=O)(=O)c3cccc(F)c3)n2)ccc1F,77.1% (inactive),62.4% (inactive),86% (inactive),118% (inactive),104% (inactive),136% (inactive),-69.7% (active),109% (inactive),103% (inactive),92.1% (inactive)
CNCCN(C)c1ccc(Nc2cc(NC3CC3)n3ncc(C#N)c3n2)cc1NC(C)=O,6.13% (active),12.2% (inactive),21.7% (inactive),7.68% (active),2.94% (active),-13.6% (active),-18.3% (active),-16.9% (active),-19% (active),45.5% (inactive)
CCN(CC)CCOc1ccc(C(=C(c2ccccc2)C2CCCC2)c2ccc(OCCN(CC)CC)cc2)cc1,-5.92% (active),-30.8% (active),40.5% (inactive),38.5% (inactive),34.7% (inactive),21.2% (inactive),-40.4% (active),16.9% (inactive),12.8% (inactive),97.1% (inactive)
O=S(=O)(NCCCNc1nccc(-c2[nH]c(-c3ccccc3)nc2-c2ccc(F)c(O)c2)n1)c1ccc(C(F)(F)F)cc1,1.01% (active),16.2% (inactive),69.7% (inactive),136% (inactive),67.8% (inactive),78.4% (inactive),63.1% (inactive),33.6% (inactive),48.9% (inactive),89% (inactive)
Cc1ccc2c(n1)C(=O)C(Cl)=C(Nc1ccc(C)c(C)c1)C2=O,28.1% (inactive),11.1% (inactive),67.2% (inactive),91.6% (inactive),-29% (active),99.1% (inactive),-45.5% (active),-21.4% (active),32.8% (inactive),63.1% (inactive)
